# Bioassay records deposited in PubChem by several laboratories.
# A selection: hits, their analogues and other compounds. The true share with any hit is near 2.2%.
# HIF activator = HIF pathway transcriptional activators, primary screen, cell-based, U2OS HRE-luciferase, luminescence; U2OS HRE-luciferase reporter; normalized: DMSO 0%, desferrioxamine 100%; activation, % at 7.5 µM (by protocol); 300,000 tested, 0.32% active; AID 1910, 2009;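 active means mean activation of at least 10% of the iron chelator positive control signal, with at least half of replicates also reaching 10%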
# SMARCA2 activ = SMARCA2 (BRM) function activators, primary screen, cell-based, luminescence, high throughput. MG213 cells, MMTV-luciferase reporter, dexamethasone, overnight. activation, % at 9.1 µM. 370,000 tested, 1% active; in the data active means activation above about 7.8%;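 further: 0% = vehicle wells and 100% = reference activator wells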
# GalR3 antag = GalR3 antagonists in HEK293 cells, primary screen, cell-based, fluorescence readout; Galanin receptor type 3 (Homo sapiens), O60755; HEK293 GalR3-CNG cAMP membrane potential fluorescence; galR3 body fused to GalR1 C-terminus; inhibition, % at 3 µM; 360,000 tested, 0.44% active; AID 651719, 2012;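 active means inhibition above the screen-wide average plus 3 SD, cut at about 13% in these data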;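 further: forskolin and galanin both at EC90 stimulate the cells; cAMP rise reported by CNG channel membrane potential dye signal; 0% = forskolin plus galanin with DMSO and 100% = forskolin alone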
# Target sequence (O60755 1-299 limits assumed): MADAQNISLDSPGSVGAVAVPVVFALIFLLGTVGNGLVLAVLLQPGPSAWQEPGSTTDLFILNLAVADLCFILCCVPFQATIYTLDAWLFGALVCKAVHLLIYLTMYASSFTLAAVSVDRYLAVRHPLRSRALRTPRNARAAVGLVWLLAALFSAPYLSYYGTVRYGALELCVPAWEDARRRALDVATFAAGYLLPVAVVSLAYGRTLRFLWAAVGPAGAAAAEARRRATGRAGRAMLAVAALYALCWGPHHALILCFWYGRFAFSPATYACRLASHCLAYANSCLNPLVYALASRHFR
# Hsp70 act = Hsp70 transcriptional activators, primary screen, cell-based, HeLa, Hsp70 promoter luciferase, luminescence, 10 µM. HeLa Hsp70 promoter luciferase reporter; scaled: vehicle 0, proteasome-inhibitor control 100%. activation, % at 10 µM. 200,000 tested, 0.04% active. AID 1203, 2008;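 active means activation above the mean across all tested compounds plus 3 SD, cutoff set per campaign, cut at about 5.5% in these data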;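 further: 100% = MG132 at 30 µM as the positive control and 0% = DMSO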
# FXN GAA850 act = FXN promoter activators, primary screen, cell-based, luciferase luminescence, HEK293 lucGAA850; HEK293 lucGAA850 FXN promoter luciferase reporter, 24 h; percent of 10 µM SAHA response; 360,000 tested, 0.56% active; AID 540364, 2011; activation, % at 6 µM;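 active means activation above the average of all compounds screened plus 3 SD, cutoff fixed separately per campaign, cut at about 7.5% in these data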;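 further: 0% = DMSO wells and 100% = 10 µM SAHA wells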
# SMARCA2 conf = SMARCA2 (BRM) function activators, confirmation, cell-based, luminescence, triplicate. shares compounds with SMARCA2 activ. MG213 cells, MMTV-luciferase with dexamethasone, overnight; MG213 cells expressing E1A, Rb sequestered; DMSO wells 0%, reference activator 100%. activation, % at 9.1 µM. 3,500 tested, 30% active. AID 652260, 2013;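 active means activation above its plate's cutoff, the mean activation of tested wells plus 3 SD, cut at about 7.9% in these data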
# GAL4-VP16 Luc = GAL4-VP16 luciferase reporter activation, counter-screen for SMARCA2 (BRM) activator project, cell-based, pG5luc, luminescence, high throughput; shares compounds with SMARCA2 activ; HEK293 GAL4-VP16 pG5luc reporter; scaled: DMSO wells 0%, SAHA wells 100%; activation, % at 9.1 µM; 3,500 tested, 41% active; AID 686939, 2013;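 active means activation above the solvent-only control well mean plus 3 SD, averaged across control plates, cut at about 5.2% in these data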
# * marks the source's active call; other numbers are inactive results; . = not tested or not shown.
SMILES,HIF activator,SMARCA2 activ,GalR3 antag,Hsp70 act,FXN GAA850 act,SMARCA2 conf,GAL4-VP16 Luc
Cc1cc(C(=O)Cn2nc(C(=O)O)c3ccccc3c2=O)c(C)n1C1CC1,1,0,-1,0,2,.,.
COC(=O)C1=C(C)N(Cc2ccccc2C(F)(F)F)C(=NCC2CC2)NC1c1cccc(F)c1 (stereo not given),.,1,-7,.,.,.,.
O=C(c1ccc(S(=O)(=O)N2CCCCCC2)cc1)N1CCN(Cc2ccccc2)CC1,.,-4,-6,.,0,.,.
COCCN1CCCc2nc(-c3ccc(Br)cc3)ccc21,.,11*,-5,.,.,7,7.8*
O=C1NC(NS(=O)(=O)c2ccccc2)(C(F)(F)F)C(=O)N1Cc1ccccc1 (stereo not given),0,1,-6,.,0,.,.
COc1ccc(-n2nnnc2S(=O)(=O)Cc2ccc(C(=O)O)cc2)cc1,-1,13*,-2,0,-7,15*,0
COc1ccc(CCNC(=O)c2cc3c(=O)n4ccccc4nc3n(C3CCCCC3)c2=N)cc1OC,0,12*,-3,.,2,6,2
O=C(CSc1nnc(-c2ccccc2)n1-c1ccc(Cl)cc1)c1ccc(Cl)cc1,.,-5,.,.,.,.,.
Nc1c(C(=O)N2CCCCC2)sc2nc3c(cc12)CCCC3,3,5,-7,.,3,.,.
CN(C)c1ccc(C=C2C=Cc3ccccc32)cc1,.,9.3*,2,.,3,3,11*
COc1ccc(N2CCN(c3cncc(C)n3)CC2)cc1,.,8.2*,-1,.,0,-1,2
CCOc1cc(C2C(C(=O)N3CCCCC3)=C(C)NC3=C2C(=O)CC(C)(C)C3)ccc1O (stereo not given),-1,-1,-3,0,-2,.,.
CCOC(=O)[C@]12CCC=C1N(Cc1ccccc1)C(=O)[C@H](CC(=O)NCCc1ccccc1OC)C2,.,10*,-6,.,.,-3,-1
O=C(N[C@@H](Cc1cccnc1)C(=O)N1CCC[C@H]1C(=O)NCCc1ccccc1Cl)c1ccc(Cl)c(Cl)c1,.,-2,-8,.,.,.,.
COc1cc(/C=N/NC(=S)Nc2cccc(S(=O)(=O)N(C)C)c2)ccc1O,1,9.8*,-11,0,1,2,5.8*
COC(=O)c1ccc(S(=O)(=O)N2CCC(NC(=O)Cc3cccc(C)c3)CC2)cc1,.,1,.,.,.,.,.
N=C1C(c2nc3ccccc3[nH]2)=C(O)CN1c1ccccc1,2,8.2*,-2,0,1,9.0*,7.4*
Cc1ccc(S(=O)(=O)NCC(=O)OCc2cc(=O)oc3cc(C)ccc23)cc1,.,-2,0,.,0,.,.
Cc1cccc(C)c1NC(=O)C1CCCN1S(=O)(=O)c1cccc2cccnc12 (stereo not given),.,2,.,.,.,.,.
COc1ccc(CCNC(=O)C(=O)NCC2OCCN2C(=O)c2ccc(Cl)cc2)cc1OC (stereo not given),0,9.5*,-4,.,1,0,1
CCc1nnc(NC(=O)C2CCCN2C(=O)Nc2ccccc2OC)s1 (stereo not given),-1,8.8*,-2,0,-1,1,3
COC(=O)C1CN(CCc2ccccc2)CCS(=O)(=O)N1Cc1ccc(C)cc1 (stereo not given),.,-2,.,.,.,.,.
Cn1cc(S(=O)(=O)Cc2ccc(F)cc2)c2ccccc21,0,8.2*,.,.,0,-3,0
Cc1ccc(N/N=C(\C#N)C(=N)N2CCCCCC2)cc1,-4,8.3*,-4,0,2,12*,14*
C=CCn1c(SCC(=O)NCc2ccco2)nnc1-c1ccc2ccccc2n1,.,8.3*,-2,0,1,-1,1
SMILES,HIF activator,SMARCA2 activ,GalR3 antag,Hsp70 act,FXN GAA850 act,SMARCA2 conf,GAL4-VP16 Luc
c1ccc(OCc2nnc3sc(C4COc5ccccc5O4)nn23)cc1 (stereo not given),0,9.2*,0,0,1,-2,0
COC(=O)[C@]12C[C@H](CC(=O)NCCCCc3ccccc3)C(=O)N(CCC3=CCCCC3)C1=C[C@H](C(C)(C)C)O[C@@H]2C,.,-6,-5,.,.,.,.
Nn1c(SCC(=O)Nc2cc(C(F)(F)F)ccc2Cl)nnc1-c1n[nH]c2c1CCC2,.,-6,.,.,.,.,.
Cc1ccc(CN(C(=O)c2cc3ccccc3oc2=O)C2CCS(=O)(=O)C2)cc1 (stereo not given),2,8.7*,-6,0,5,4,4
COc1ccc(-n2c(COc3ccccc3)nnc2SCc2nc3ccccc3[nH]2)cc1,.,-3,.,.,.,.,.
O=C1CCC2(CCC(c3ccccc3)CC2)N1CCCO (stereo not given),.,-4,.,.,.,.,.
Brc1ccc(CN2CCCc3nc(-c4ccccc4)ccc32)cc1,.,-2,-5,.,.,.,.
CCOC(=O)/C(=N/Nc1ccccc1)c1csc(Nc2ccccc2)n1,0,-5,-1,1,7,.,.
O=C(NCCNCc1cccc(Cl)c1)c1ccco1,.,0,2,.,2,.,.
Fc1cccc(Cl)c1CSc1nnc2ccccn12,-1,8.6*,-7,0,1,7,3
O=C(N/N=C/c1cccc2ccccc12)c1cccnc1,1,9.1*,-10,.,2,1,3
COc1ccc(CCNC(=O)Cn2nc(C)c3c(C)n(-c4ccccc4)nc3c2=O)c(OC)c1,0,-3,3,.,0,.,.
O=C(NC1CCCc2c1cnn2-c1ccccc1F)c1ccccn1 (stereo not given),0,-2,-7,.,-6,.,.
S=c1[nH]nc(Nc2cccc3ccccc23)s1,0,11*,-2,.,0,3,1
CC(C)(CO)NCc1cccc(OCc2ccc(Cl)cc2)c1,1,0,-7,0,4,.,.
c1ccc2c(c1)COc1c3ncccc3nn1-2,.,13*,-6,.,2,8.2*,8.4*
CSc1ccccc1NC(=O)c1cc(-c2ccc3c(c2)OCO3)on1,2,10*,-1,.,2,6,2
Cc1cc(C(=O)OCC(=O)c2ccc3c(c2)OCCO3)c(C)o1,2,8.1*,-4,2,2,7,2
Cc1ccccc1-c1nnc(NC(=O)c2cc3ccccc3oc2=O)s1,.,.,.,0,.,.,.
CC(C)c1cc(C(=O)Nc2cc(Cl)ccc2O)no1,3,3,-8,0,7,.,.
COC(=O)CSc1nnc(-c2ccc(NS(=O)(=O)c3ccc(Cl)s3)cc2)o1,.,-4,.,.,.,.,.
Fc1ccc(-c2cc(-c3nnc4sc(-c5cccs5)nn34)[nH]n2)cc1,.,1,.,.,.,.,.
